Activity calls are given as the source filed them.

Experimental findings from PubChem BioAssay are described below.

In experiment [1] the target is Albumin (Bos taurus) (UniProt P02769). The experiment in a line: compounds binding labelled BSA control protein – biochemical, small-molecule microarray, Alexa647 label, 635/667 nm fluorescence, artefact control for SMM control protein annotation, profiling panel (AID 1118).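 Also: score merges 667 nm emission intensity and signal-to-noise per printed compound spot.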 The conditions noted are these: BSA-A647 binding, fluorescence 635 nm, higher = more signal.
Albumin (Bos taurus), sequence (P02769 whole entry, looked up): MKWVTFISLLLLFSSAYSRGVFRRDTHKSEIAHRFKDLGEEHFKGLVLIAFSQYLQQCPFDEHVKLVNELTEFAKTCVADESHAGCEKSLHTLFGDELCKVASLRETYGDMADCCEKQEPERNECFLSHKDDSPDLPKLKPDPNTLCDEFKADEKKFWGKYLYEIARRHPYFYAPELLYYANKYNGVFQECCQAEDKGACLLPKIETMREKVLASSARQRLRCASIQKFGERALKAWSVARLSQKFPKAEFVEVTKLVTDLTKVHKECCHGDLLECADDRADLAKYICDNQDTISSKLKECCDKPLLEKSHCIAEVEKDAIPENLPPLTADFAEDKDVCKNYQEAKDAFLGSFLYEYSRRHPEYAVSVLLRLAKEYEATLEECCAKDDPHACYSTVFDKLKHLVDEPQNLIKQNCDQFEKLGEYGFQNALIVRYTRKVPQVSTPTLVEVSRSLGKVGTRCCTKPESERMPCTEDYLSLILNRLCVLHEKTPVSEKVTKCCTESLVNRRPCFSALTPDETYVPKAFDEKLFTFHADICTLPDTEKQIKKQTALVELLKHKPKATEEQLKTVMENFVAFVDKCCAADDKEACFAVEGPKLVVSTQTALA
Experiment [2] in a line: probe aXIP binding to arrayed compounds – biochemical, NeuroSMM set, 635/667 nm fluorescence, primary screen (AID 1119).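 Also: probe is the protein aXip251-270 applied at 1 µg/mL to compound-printed slides; binding of probe to printed compounds measured as 667 nm fluorescence plus signal to noise.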 The conditions noted are these: small-molecule microarray, higher = more signal, called active from +8 up or from −8 down.
The nature of experiment [3]: probe aNOTCH3 binding on compound microarray – biochemical, small-molecule microarray, 635/667 nm fluorescence, primary screen (AID 1120).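 Also: probe is a biotin-tagged antibody raised against NOTCH3 rather than NOTCH3 protein; score merges spot fluorescence near 667 nm with spot signal to noise.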 The settings on record: higher = more signal.
The nature of experiment [4]: probe aNOTCH2 binding on compound microarray – biochemical, small-molecule microarray, 635/667 nm fluorescence, primary screen (AID 1121).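 Also: score merges feature fluorescence read at 667 nm with its signal to noise.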 The settings on record: higher = more signal.
Experiment [5] has as its target Carbonic anhydrase 2 (Homo sapiens) (UniProt P00918). Briefly: compounds binding carbonic anhydrase 2 – biochemical, small-molecule microarray, Alexa647-labelled CAII, profiling panel (AID 1122). The settings on record: CAII-A647 binding fluorescence, higher = more signal.
The nature of experiment [6]: COS7 lysate on small-molecule microarray, probe aHis, 635 nm (AID 1123).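 Also: z-score combines 667nm fluorescence intensity with signal-to-noise per printed compound spot.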 The settings on record: COS7 cell lysate, fluorescence, higher = more signal.
Experiment [7] can be described thus: probe aLAP1 signal on lysate-treated microarray – cell lysate, small-molecule microarray, COS7 lysate, primary screen (AID 1124).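 Also: lysate comes from COS7 cells expressing LAP1 and is applied at 0.3 µg/mL; score merges spot fluorescence near 667 nm with signal-to-noise over triplicate slides.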 The conditions noted are these: probe aLAP1, fluorescence, higher = more signal.
In experiment [8] the test system is Sam68 (KHDRBS1). The experiment in a line: compounds binding KHDRBS1 protein – biochemical, small-molecule microarray, 635 nm fluorescence, primary screen (AID 1125).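 Also: score merges 667 nm channel intensity with signal to noise over triplicate slides.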 The conditions noted are these: higher = more signal.
For experiment [9], the system named is Chordin-like protein 2 (CHRDL2). The experiment in a line: compounds binding chordin-like 2 – biochemical, small-molecule microarray, 635 nm fluorescence, primary screen (AID 1126).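 Also: printed compound slides probed with Chrdl2 protein at 4 µg/mL for 1 h at 4 C; score merges 667 nm emission intensity with signal to noise over three replicate slides.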 The settings on record: fluorescence 635 nm, higher = more signal.
For experiment [10], the target named is Concanavalin-A (Canavalia ensiformis) (UniProt P02866). Briefly: compounds binding concanavalin A lectin – biochemical, small-molecule microarray, Alexa647 label, 635 nm, artefact control for SMM control protein annotation, primary screen (AID 1127).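 Also: z combines 667 nm emission intensity with signal-to-noise across three replicate slides.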 The settings on record: ConA-A647 binding fluorescence, higher = more signal.
Concanavalin-A (Canavalia ensiformis), sequence (P02866 whole entry, looked up): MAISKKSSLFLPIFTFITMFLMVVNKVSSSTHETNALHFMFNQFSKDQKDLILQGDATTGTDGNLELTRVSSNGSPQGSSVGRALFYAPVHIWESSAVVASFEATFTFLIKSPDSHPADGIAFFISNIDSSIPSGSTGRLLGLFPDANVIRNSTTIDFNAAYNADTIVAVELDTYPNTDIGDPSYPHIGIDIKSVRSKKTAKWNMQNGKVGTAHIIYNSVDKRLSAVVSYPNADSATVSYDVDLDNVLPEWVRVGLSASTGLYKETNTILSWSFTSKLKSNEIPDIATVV

Turning to `COCCOC(=O)N1C(=O)[C@@]2(c3cc(C#CC4=CCCCC4)ccc31)[C@H](c1ccccc1OCCO)N1[C@H](c3ccccc3)[C@H](c3ccccc3)OC(=O)[C@H]1[C@@H]2C(N)=O`, the composite z-score is -0.0123 in [1]; 0.0174 in experiment [3]; -0.0728 in [4]; 0.265 in [5]; 1.14 in experiment [6]; 0.561 in experiment [7]. The composite z-score is 1.28 in experiment [8], 0.492 in experiment [9] and 1.13 in [10]. Besides, in experiment [2], the composite Z-score was -0.463 (inactive).

Turning to `CC#CCO[Si](C#CCCCCCC)(C(C)C)C(C)C`, the composite z-score in [1] was -0.611; in [3] it was -0.597; in experiment [4], -0.192; in [5], -0.553; in experiment [6], -0.0607; in experiment [7] it was -0.529. Further, the composite z-score was 0.204 in experiment [8], -2.33 in experiment [9] and -2.41 in experiment [10]. Besides, the composite Z-score in experiment [2] is -0.244 (inactive).

Turning to `COc1cc2c(cc1O)C(c1ccc(CN3CCCC3)cc1)N(Cc1cccc(OC(F)(F)F)c1)CC2` (stereo not given), the composite z-score is 0.771 in experiment [1]; -0.0795 in experiment [3]; -0.207 in experiment [4]; 0.546 in [5]; 1.72 in experiment [6]; 0.637 in experiment [7]. For the same compound, the composite z-score in experiment [8] was 0.658; in [9], 0.73; in experiment [10] it was -0.328. For the same compound, the composite Z-score in experiment [2] is 0.339 (inactive).

`CC(C)C(=C=CC[C@@H](O)c1ccccc1OCCO)C[C@@H](O)c1cc(Cl)cc(Cl)c1O`: the composite z-score in [1] was 0.77; in experiment [3], 0.156; in experiment [4], -0.147; in experiment [5] it was 0.68; in [6] it was 1.76; in experiment [7] it was 0.632. Also, the results for the composite z-score in [8], in [9] and in [10] were 1.26, 0.784 and 0.612, respectively. Besides, in [2], the composite Z-score was -0.235 (inactive).

Regarding `NC(=O)N1C(=O)C2C(C1=O)C1C=C(CCCO)C2C(c2ccc(CN3CCCC3)cc2)N1Cc1cccc(OC(F)(F)F)c1` (stereo not given), the composite z-score is 0.0639 in experiment [1]; 0.0142 in experiment [3]; -0.0148 in experiment [4]; 0.203 in experiment [5]; 0.904 in experiment [6]; 0.0715 in experiment [7]. The composite z-score in [8] is 0.64; in experiment [9] it was 0.681; in experiment [10] it was -0.171. The composite Z-score in experiment [2] is 0.463 (inactive).

As for `C=CCN1C(=O)[C@]2(O[C@H](CCn3cc([C@H](O)c4ccccc4)nn3)[C@@H]([Si](C)(C)c3ccc(OC)cc3)[C@@H]2C)c2cc(N3C(=O)c4cccc5cccc3c45)ccc21`, the composite z-score in experiment [1] is 0.626; in experiment [3], -0.141; in experiment [4], -0.126; in experiment [5] it was 0.522; in [6], 0.515; in experiment [7], 0.389. The composite z-score in experiment [8] was 0.598; in [9], -0.693; in [10] it was 0.471. In addition, the composite Z-score in experiment [2] was 0.783 (inactive).

Regarding `COc1ccc([Si](C)(C)[C@H]2[C@H](CC(=O)N3Cc4ccccc4C[C@H]3CO)O[C@@]3(C(=O)N(Cc4cccc(N5C(=O)c6cccc7cccc5c67)c4)c4ccccc43)[C@@H]2C)cc1`, the composite z-score in experiment [1] was -0.0311; in [3], -0.332; in [4], -0.114; in [5], 0.295; in [6], 1.32; in experiment [7], 0.271. In addition, the composite z-score in [8] came to 1.15; in [9] it was 1.33; in [10] it was 0.872. Moreover, in experiment [2], the composite Z-score is 0.285 (inactive).

For `CC[C@H](C)C(=O)O[C@H]1CC[C@]2(C)C3=C(CCC2C1(C)C)[C@]1(C)CC[C@H]([C@H](C)CCCC(C)C)[C@@]1(C)CC3` (stereo not given in full), the composite z-score was -0.0017 in experiment [1]; -0.0947 in experiment [3]; -0.146 in [4]; -0.0247 in experiment [5]; 0.627 in experiment [6]; -0.329 in [7]. Also, the composite z-score in [8] was 0.329; in [9] it was 0.367; in experiment [10], 0.515. Also, the composite Z-score in experiment [2] is -0.014 (inactive).

With `C[N+](C)(C)CCCCCCNC(=O)[C@H]1C[C@H]2C(=O)NCC(=O)N2[C@H]1c1cccc(OCCO)c1`, the composite z-score in experiment [1] is -0.27; in experiment [3] it was 0.11; in experiment [4] it was -0.0877; in [5], 0.594; in experiment [6], 1.05; in experiment [7], 0.662. Moreover, the composite z-score in experiment [8] is 0.562; in [9], 1.36; in experiment [10] it was 0.907. The composite Z-score in experiment [2] is 0.536 (inactive).

Turning to `O=C1c2ccccc2[C@](Cc2ccccc2I)(C(=O)O)[C@H](c2ccc(CO)cc2)N1Cc1ccccc1`, the composite z-score in [1] is 0.48; in [3], -0.123; in [4] it was -0.112; in [5], 0.729; in experiment [6], 1.25; in experiment [7], 1.05. Besides, the composite z-score in experiment [8] was 1.25; in [9], -0.813; in experiment [10] it was 1.02. Besides, the composite Z-score in experiment [2] is 0.929 (inactive).

In the case of `COc1ccc(C#Cc2ccc3c(c2)[C@]2(C(=O)N3)[C@H](c3ccc(OCCO)cc3)N3[C@H](c4ccccc4)[C@H](c4ccccc4)OC(=O)[C@H]3[C@@H]2C(=O)O)cc1`, the composite z-score in experiment [1] is -0.0067; in experiment [3] it was 1.18; in [4], -0.0907; in [5], 0.653; in experiment [6] it was 3.18; in experiment [7] it was 0.811. The composite z-score in experiment [8] worked out at 1.3; in experiment [9], 0.234; in [10] it was 0.761. The composite Z-score in [2] is -0.221 (inactive).

Turning to `COCCOC(=O)N1C(=O)[C@@]2(c3cc(C#CCCO)ccc31)[C@H](c1ccc(O)cc1)N1[C@H](c3ccccc3)[C@H](c3ccccc3)OC(=O)[C@H]1[C@@H]2C(=O)N1CCc2cc(OC)c(OC)cc2C1`, the composite z-score was -0.997 in experiment [1]; 0.341 in experiment [3]; 0.305 in experiment [4]; 0.345 in experiment [5]; 1.48 in [6]; 1.07 in experiment [7]. Besides, the figures for the composite z-score in experiment [8], in experiment [9] and in experiment [10] were 1.32, 0.789 and 1.06, respectively. Also, the composite Z-score in experiment [2] was 0.454 (inactive).

On to `O=C1O[C@H](c2ccccc2)[C@H](c2ccccc2)N2[C@H]1[C@@H](C(=O)NC[C@H](O)c1ccccc1)[C@]1(C(=O)Nc3ccc(C#CCCO)cc31)[C@H]2c1ccccc1OCCO`, for which the composite z-score in [1] is 0.695; in [3], -0.0581; in experiment [4] it was -0.0666; in [5] it was 0.597; in experiment [6], 2.38; in [7] it was 0.728. The composite z-score is 1.29 in [8], -0.189 in experiment [9] and 1.02 in [10]. Besides, the composite Z-score in [2] is 1.27 (inactive).

On to `C=C(/C(=C/C[C@@H](OC(C)=O)c1ccccc1OCCO)c1cc(C(=O)OC)ccc1OC)C(C)C`, for which the composite z-score is 0.344 in [1]; 0.217 in experiment [3]; -0.0548 in experiment [4]; 0.697 in experiment [5]; 0.335 in [6]; -0.394 in [7]. The composite z-score is 0.373 in [8], -0.134 in experiment [9] and 1.02 in [10]. Also, the composite Z-score in experiment [2] is 0.231 (inactive).
